Screening results from PubChem BioAssay.
The list is not random: actives were taken first. Their share in the collection is about 19%.
HT1080 IDH1KD tx: qHTS for induction of synthetic lethality in tumor cells producing 2HG: qHTS for the HT-1080-IDH1KD cell line | AID 686971, 2013 | hit rate 2% among 360,000 | Potency, µM (titrated, usually from 46.1 µM), hits mostly cytotoxic | HT-1080 IDH1 knockdown viability, ATP luminescence, 48 h
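After a 2 h attachment period, IDH1KD HT-1080 cells took pin-transferred compound for 48 h at 37 °C; ATP-based luminescence after 10 min room-temperature reagent incubation reported viability.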
HT1080-NT tox: qHTS for induction of synthetic lethality in tumor cells producing 2HG: qHTS for the HT-1080-NT fibrosarcoma cell line. AID 686970, 2013. HT-1080-NT fibrosarcoma viability, CellTiter-Glo ATP luminescence, 48 h. Potency, µM (highest dose often 46.1 µM), usual class: cytotoxic. hit rate 1.6% among 360,000;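 note: NT is the 2HG producing partner of a matched IDH1 knockdown line; nearly all actives have a fitted effect of over 55% in size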
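Luminescent CellTiter-Glo readout after 48 hours of compound exposure at 37 degrees C defined viability of HT-1080-NT cells. Activity was normalized to DMSO wells and cell-free media wells; concentration-response curves were fitted and assigned curve classes.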
TDP1 cell noCPT: qHTS for Inhibitors of human tyrosyl-DNA phosphodiesterase 1 (TDP1): qHTS in cells in absence of CPT; DT40 Tdp1-/- hTDP1 cells, no CPT, ATP luminescence, 48 h; Potency, µM (doses to about 46.2 µM), most hits filed as inhibitors; hit rate 15% among 420,000; note: nearly all actives have a fitted effect of over 55% in size
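Compound effects on proliferation are scored in DT40 Tdp1-/-;hTDP1 cells in the absence of CPT. ATP levels (CellTiter-Glo luminescence) are recorded after a ≥48 hr, 37 °C incubation.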
DT40 TDP1 CPT: qHTS for Inhibitors of human tyrosyl-DNA phosphodiesterase 1 (TDP1): qHTS in cells in presence of CPT. AID 686979, 2013. Potency, µM (highest dose often 46.2 µM), usual class: inhibitors. hit rate 12% among 420,000. chicken DT40 Tdp1-/-;hTDP1 cells + 20 nM CPT, ATP luminescence, 48 h; note: nearly all actives have a fitted effect of over 55% in size
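Cell growth measured by CellTiter-Glo luminescence after a minimum 48 h, 37 C compound exposure with 20 nM CPT in Tdp1-knockout DT40 cells stably expressing hTDP1, seeded 400/well; qHTS titration format.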
KB-3-1 cytotox: qHTS assay for MDR1-selective chemotherapeutics: Primary screen using the parental adenocarcinoma cell KB-3-1; Potency, µM (top dose mostly 46.1 µM), actives largely listed as cytotoxic; hit rate 1.4% among 400,000; KB-3-1 viability, CellTiter-Glo ATP luminescence, 72 h; note: nearly all actives have a fitted effect of over 60% in size
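Cytotoxicity in the drug-sensitive parental line KB-3-1 was scored as loss of CellTiter-Glo luminescence following 72 h incubation with compound. Values come from curve fitting of normalized concentration-response data.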
KB-V1 cytotox: qHTS assay for MDR1-selective chemotherapeutics: Primary screen using the drug-selected MDR subline cells KB-V1. KB-V1 MDR cells viability, CellTiter-Glo, 72 h. hit rate 3.4% among 400,000. Potency, µM (highest dose often 46.1 µM), usual class: cytotoxic. AID 1347076, 2019; note: nearly all actives have a fitted effect of over 60% in size
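Potencies derive from concentration-effect curves fitted to normalized luminescence (CellTiter-Glo) of KB-V1 cells treated for 72 h at 37 degrees C in phenol-red-free DMEM containing 10% FBS.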
Large screens that a line does not name were inactive. Calls come from the whole dose curve; as a rule, active = well fitted curve in the direction sought with a large enough effect; inconclusive = small, poorly fitted or top-dose-only effect, or another doubt; inactive = no such curve, though single readings can be large; an effect the other way counts as inactive or inconclusive.

COC(=O)c1c(NC(=O)Cc2coc3ccc(C)cc23)sc2c1CCC2	TDP1 cell noCPT inconclusive, DT40 TDP1 CPT inconclusive (no result: HT1080 IDH1KD tx, HT1080-NT tox)
CC(=O)Nc1ccc(SCC(=O)Nc2ccc(Cl)cn2)cc1	HT1080-NT tox inconclusive
CCCCCCOc1ccc(CC(=O)O)cc1	none (no result: KB-3-1 cytotox, KB-V1 cytotox)
Cc1cccc(NC(=O)c2cccc(NC(=O)c3ccco3)c2)c1C	TDP1 cell noCPT inconclusive, KB-3-1 cytotox inconclusive
CSc1ccc(/C=C/C(=O)OCC(=O)NC2CCCCCC2)cc1	TDP1 cell noCPT inconclusive
CSc1ccc(Cn2c(C)c(C(=O)NCc3ccc(Cl)c(Cl)c3)sc2=O)cc1	TDP1 cell noCPT inconclusive, DT40 TDP1 CPT inconclusive, KB-3-1 cytotox 15µM, KB-V1 cytotox 16µM
C/C(=N/NC(=O)C1CCN(S(=O)(=O)c2ccc(C)cc2)CC1)c1cccc([N+](=O)[O-])c1	KB-V1 cytotox 23µM
Cc1onc(-c2ccccc2)c1C(=O)N/N=C/c1cc(Br)c(O)c(Br)c1	TDP1 cell noCPT inconclusive, DT40 TDP1 CPT inconclusive (no result: KB-3-1 cytotox, KB-V1 cytotox)
COc1cccc(C(=O)NCCc2csc(-c3ccc(Cl)cc3)n2)c1	TDP1 cell noCPT inconclusive, DT40 TDP1 CPT 16µM (no result: HT1080 IDH1KD tx, HT1080-NT tox)
CN(C(=O)c1cccc(NC(=O)Cc2ccc(NC(=O)C3CCCN(C(=O)CCc4ccccc4)C3)cc2)c1)C1CCCCC1 (stereo not drawn)	TDP1 cell noCPT 16.4µM, DT40 TDP1 CPT inconclusive, KB-3-1 cytotox inconclusive
COc1ccc(CN2CCN(Cc3ccc4ccccc4c3)CC2)cc1OC	HT1080 IDH1KD tx inconclusive, TDP1 cell noCPT 18.4µM, DT40 TDP1 CPT inconclusive, KB-3-1 cytotox inconclusive, KB-V1 cytotox inconclusive
O=C(Nc1ccc([N+](=O)[O-])cc1)Nc1ccc(Cl)cc1F	TDP1 cell noCPT 1.6µM, DT40 TDP1 CPT 2.6µM, KB-3-1 cytotox inconclusive, KB-V1 cytotox 18µM
CC(C)(C)OC(=O)N1CCC(c2c(C(=O)N3CCN(c4ccccc4)CC3)cnn2-c2ccccc2)CC1	TDP1 cell noCPT 16µM, DT40 TDP1 CPT inconclusive (no result: HT1080 IDH1KD tx, HT1080-NT tox)
CCCCN(c1nc2ccccc2nc1Cl)S(=O)(=O)c1ccc(C)cc1	HT1080 IDH1KD tx inconclusive, TDP1 cell noCPT 9.2µM, DT40 TDP1 CPT 20.6µM, KB-V1 cytotox inconclusive
COc1cc(OC)c(N(C)S(=O)(=O)c2cccc(C(=O)Nc3nc(C)cs3)c2)cc1Cl	TDP1 cell noCPT inconclusive, DT40 TDP1 CPT 16.4µM, KB-V1 cytotox inconclusive
CC(=O)c1ccc(NC(=O)Cn2cc3c(n2)CCCC3)cc1	none (no result: HT1080 IDH1KD tx, HT1080-NT tox)
O=[N+]([O-])c1nn(-c2ccc(Cl)cc2)n(O)c1=NCc1ccccc1Cl	TDP1 cell noCPT inconclusive
N#Cc1ccc(-c2cccc3nccn23)cc1	HT1080 IDH1KD tx inconclusive, HT1080-NT tox inconclusive
CN(C)c1nc(-c2cccnc2)nc(-c2ccccc2)c1C#N	TDP1 cell noCPT inconclusive
CCOC(=O)CSc1ncc(OC)c(Sc2ccc(OC)cc2)n1	none
CCOc1ccc(NC2SC(=O)N(Cc3ccccc3)C2=O)cc1 (stereo not drawn)	none (no result: HT1080 IDH1KD tx, HT1080-NT tox, KB-3-1 cytotox, KB-V1 cytotox)
CSCCC(NC(=O)OCc1ccccc1)NC(=O)OCc1ccccc1	none
CC1Cc2ccccc2N1C(=O)CSc1nc(-c2ccccc2)cs1 (stereo not drawn)	TDP1 cell noCPT 26µM, DT40 TDP1 CPT inconclusive, KB-V1 cytotox inconclusive
Cc1ccc(Cl)cc1NC(=O)CN1C=NS(=O)(=O)c2ccccc21	KB-V1 cytotox inconclusive (no result: HT1080 IDH1KD tx, HT1080-NT tox)
